# Reference: PubChem BioAssay
# Where “and” joins values, the source holds several entries; their conditions need not be identical. Identical values can stand only once. Calls of active or inactive are those of the source. Rule as the data show it, unless noted: active = parasite load remaining mostly below about 12% (no sharp cut-off); inactive = mostly above about 10%.
# Assays:
# [1] = P. berghei load reduction in hepatocytes – cell-based, HepG2, luciferase luminescence, HepG2 viability, primary screen (AID 624349);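 also: 100% = mean of DMSO negative control wells on the same plate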; details: P. berghei liver stage in HepG2, luciferase luminescence, concentration not given here; parasite load remaining: stronger effect = lower value; viability: measured here: HepG2 viability without parasites
# [2] = Wnt pathway potentiators raising nuclear beta-catenin – imaging, WNT3A-conditioned medium, mouse C2C12, NPC library, primary screen (AID 1117326; in the data active = nuclear beta-catenin stimulation mostly above about 4.2%, no sharp cut-off; inactive = mostly below about 10%); details: stronger effect = higher value
# [3] = stimulators of insulin release from INS-1E, primary screen, cell-based, 5 mM glucose, NPC library (AID 1117329;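 active = compound raises insulin release from rat beta cells at 5 mM glucose, no numeric limit stated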); details: rat INS-1E insulin secretion, at 10 µM, stronger effect = higher value
# [4] = growth inhibition of GSK3B-pretreated HCT116 cells – cell-based, CellTiter-Glo, 0.2 to 20 µM (AID 1117336;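 active = compounds lowering colon cancer cell viability after pretreatment blocking the GSK3B kinase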); details: HCT116 viability after GSK3B inhibitor, at 20 µM, stronger effect = higher value
# [5] = inhibition of endothelial tube formation, primary screen, imaging, VEGF stimulated, CD31 staining, tube area, NPC library (AID 1117340;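 active = compound that reduces growth-factor-driven endothelial tube area in a mixed cell culture, no cutoff stated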); details: VEGF-stimulated ADSC/ECFC co-culture, at 10 µM, stronger effect = higher value
# [6] = GLP1 release stimulators, primary, NCI-H716, NPC library (AID 1117341;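 active = compound raises GLP1 secretion from the human gut endocrine cells, with no numeric limit stated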); details: NCI-H716 cells, at 10 µM, stronger effect = higher value
# [7] = HCT116 colon cancer cell growth inhibition, primary screen, CellTiter-Glo luminescence, NPC library (AID 1117342;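 active = compounds that lower survival of HCT116 colon cancer cells in the luminescence readout, no numeric limit stated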); details: at 20 µM (top of the series)
# [8] = reduced SW480 viability measured with CellTiter-Glo, NPC library, primary (AID 1117343;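 active = compounds that lower viability of the colon cancer cells in the luminescence readout, with no numeric limit stated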); details: CellTiter-Glo luminescence; at 20 µM (top of the series) unless noted
# [9] = NPC library primary testing for decreased DLD-1 cell viability via CellTiter-Glo (AID 1117346;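 active = compounds that lower survival of DLD-1 colon cancer cells in the luminescence readout, no cutoff given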); details: DLD-1 viability, CellTiter-Glo luminescence; at 20 µM (top of the series)
# [10] = EMT-state selective cytotoxicity in co-culture – imaging, PC-3E GFP, TEM4-18 mCherry, primary screen (AID 1345086;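 active = compounds killing one labelled cell type while sparing the other, by normalised counts and ratio limits, not self-fluorescent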;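 as to all read-outs here: cells exposed to compound for 72 h before imaging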;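 as to red/green cell ratio (normalised): normalised mesenchymal count divided by normalised epithelial count so high means epithelial killing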); details: PC-3E GFP / TEM4-18 mCherry co-culture, imaging cell counts, at 1 µM; for red/green cell ratio (normalised): actives lie on both sides, counts scaled to control wells, 1 = unselective
# [11] = MELAS cybrid and Rieske KO viability enhancers – cell-based, MELAS cybrids, Rieske KO mouse fibroblasts, CellTiter-Glo, primary screen (AID 1508586;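 active = mean z-score across replicates of 1.96 or higher in either the MELAS or the Rieske mutant cell line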;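 also: z relative to plate mean and SD of compound and empty wells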); details: low glucose
# [12] = target: NAD(+) hydrolase SARM1 (Homo sapiens) (UniProt Q6SZW1); assay: blocking NAD cleavage by SARM1 SAM-TIR – cell lysate, NAD-Glo luminescence (AID 1508614;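 active = compound whose remaining NAD level is above about 45 nM, limit read from the data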;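 also: higher remaining NAD means stronger inhibition of SARM1 NADase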); details: SAM-TIR HEK293T lysate NADase, at 1 µM, stronger effect = higher value
# [13] = galactose survival enhancers in mitochondrial complex I cybrids – cell-based, galactose medium, ATP luminescence, primary screen (AID 1645843;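 active = z-score of at least 1.8 in each of two replicates, scored against plate mean and spread of sample wells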;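 also: positive z means more ATP and so rescue of galactose-driven cybrid death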); details: complex I mutant cybrid cells, 72 h, stronger effect = higher value
# [14] = viability loss with induced miR-34 in A549 – imaging, A549 dox-inducible miR-34, nuclei and caspase counts, primary screen (AID 1347080;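 active = compounds whose cell count with miR-34 switched on is under 0.7 times the count with it off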); details: A549 miR-34 inducible, Hoechst nuclei count, 48 h
# [15] = measured here: epithelial PC-3E GFP cell survival
# [16] = measured here: mesenchymal TEM4-18 mCherry cell survival
# [17] = stronger effect = lower value, cell number ratio, induced over uninduced
# [18] = measured here: relative caspase fold change +Dox/-Dox
# [19] = measured here: total cells with miR-34 induction, stronger effect = lower value
# [20] = measured here: total cells without miR-34 induction
# Chain of NAD(+) hydrolase SARM1 (Homo sapiens) (Q6SZW1 whole entry, looked up): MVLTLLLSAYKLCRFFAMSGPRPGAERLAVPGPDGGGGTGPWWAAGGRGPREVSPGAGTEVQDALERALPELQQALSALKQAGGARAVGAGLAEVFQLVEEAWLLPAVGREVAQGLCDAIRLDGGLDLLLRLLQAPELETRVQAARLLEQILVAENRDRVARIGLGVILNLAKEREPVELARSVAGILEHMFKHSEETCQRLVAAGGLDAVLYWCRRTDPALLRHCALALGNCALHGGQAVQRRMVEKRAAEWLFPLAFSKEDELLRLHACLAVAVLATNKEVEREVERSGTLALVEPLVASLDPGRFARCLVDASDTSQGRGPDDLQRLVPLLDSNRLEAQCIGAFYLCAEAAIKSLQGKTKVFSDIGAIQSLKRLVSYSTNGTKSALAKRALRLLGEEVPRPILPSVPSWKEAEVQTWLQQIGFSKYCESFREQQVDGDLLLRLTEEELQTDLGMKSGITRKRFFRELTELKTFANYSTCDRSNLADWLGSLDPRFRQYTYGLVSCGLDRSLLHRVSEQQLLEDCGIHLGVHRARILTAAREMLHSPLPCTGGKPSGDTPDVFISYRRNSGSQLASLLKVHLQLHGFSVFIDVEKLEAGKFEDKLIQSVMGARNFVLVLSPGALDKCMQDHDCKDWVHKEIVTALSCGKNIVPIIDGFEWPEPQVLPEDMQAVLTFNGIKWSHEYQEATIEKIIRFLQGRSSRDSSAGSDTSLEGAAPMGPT
compound,measurement,setting,value
C[N+](C)(C)CCCCCCCCCC[N+](C)(C)C,parasite load remaining,[1],84.1% (inactive) and 61.8% (inactive) and 73.4% (inactive)
same,viability,[1],80.8% and 105% and 148%
same,nuclear beta-catenin stimulation,[2]; at 10 µM,-0.1% (inactive)
same,nuclear beta-catenin stimulation,"[2]; stimulation, at 2 µM",-0.9%
same,insulin secretion stimulation,[3],1.7% (inactive)
same,viability decrease,[4],17.6% (inactive)
same,tube area decrease,[5],-2.9% (inactive)
same,GLP1 secretion stimulation,[6],0.7% (inactive)
same,inhibition of viability,[7],2.9% (inactive)
same,viability decrease (inhibition),[8],-8.7% (inactive)
same,viability decrease (inhibition),[9],-0.3% (inactive)
same,red/green cell ratio (normalised),[10],0.87 (inactive)
same,normalised cell number,[10]; [15],1.13
same,normalised cell number,[10]; [16],0.99
same,z-score,"[11]; MELAS cybrid survival, CellTiter-Glo 48 h, stronger effect = higher value",-0.278 (inactive) and -0.415 (inactive) and 0.382 (inactive)
same,z-score,"[11]; Rieske KO mouse fibroblast survival, CellTiter-Glo 72 h",-0.149 and -1.14 and 0.433
same,remaining NAD,[12],10 nM (inactive)
same,z-score,[13],0.27 (inactive) and 0.14 (inactive)
CC(C)CCCC(C)N (stereo not given),parasite load remaining,[1],30.8% (inactive)
same,viability,[1],90%
same,nuclear beta-catenin stimulation,[2]; at 10 µM,3.1% (inactive)
same,nuclear beta-catenin stimulation,"[2]; stimulation, at 2 µM",2%
same,insulin secretion stimulation,[3],4.9% (inactive)
same,viability decrease,[4],2% (inactive)
same,tube area decrease,[5],-9.7% (inactive)
same,GLP1 secretion stimulation,[6],0% (inactive)
same,inhibition of viability,[7],-7.6% (inactive)
same,viability decrease (inhibition),[8],-47.3% (active)
same,viability decrease (inhibition),[9],-8.6% (active)
same,red/green cell ratio (normalised),[10],1.15 (inactive)
same,normalised cell number,[10]; [15],0.96
same,normalised cell number,[10]; [16],1.1
same,fold change,[14]; [17],0.884 (inactive)
same,fold change,[14]; [18],1.92
same,cell count,[14]; [19],11300
same,cell count,[14]; [20],12800
same,remaining NAD,[12],10 nM (inactive)
Cc1cc(C(C#N)c2ccc(Cl)cc2)c(Cl)cc1NC(=O)c1cc(I)cc(I)c1O (stereo not given),parasite load remaining,[1],10.9% (inactive)
same,viability,[1],94.5%
same,nuclear beta-catenin stimulation,[2]; at 10 µM,2.4% (inactive)
same,nuclear beta-catenin stimulation,"[2]; stimulation, at 2 µM",1.5%
same,insulin secretion stimulation,[3],-0.6% (inactive)
same,viability decrease,[4],120% (active)
same,tube area decrease,[5],111% (active)
same,GLP1 secretion stimulation,[6],14.4% (inactive)
same,inhibition of viability,[7],125% (active)
same,viability decrease (inhibition),[8],163% (active)
same,viability decrease (inhibition),[9],101% (active)
same,red/green cell ratio (normalised),[10],0.8 (inactive)
same,normalised cell number,[10]; [15],1.27
same,normalised cell number,[10]; [16],1.02
same,remaining NAD,[12],10 nM (inactive)
same,z-score,[13],0.12 (inactive)
NC(=O)c1cc[n+](CC2=C(C(=O)[O-])N3C(=O)[C@@H](NC(=O)Cc4cccs4)[C@H]3SC2)cc1,parasite load remaining,[1],91.4% (inactive)
same,viability,[1],73.4%
same,nuclear beta-catenin stimulation,[2]; at 10 µM,-2.2% (inactive)
same,nuclear beta-catenin stimulation,"[2]; stimulation, at 2 µM",-0.6%
same,insulin secretion stimulation,[3],11.8% (inactive)
same,viability decrease,[4],10.6% (inactive)
same,tube area decrease,[5],-7.6% (inactive)
same,GLP1 secretion stimulation,[6],0.9% (inactive)
same,inhibition of viability,[7],-2.6% (inactive)
same,viability decrease (inhibition),[8],3.4% (inactive)
same,viability decrease (inhibition),[9],5.4% (inactive)
same,red/green cell ratio (normalised),[10],0.75 (inactive)
same,normalised cell number,[10]; [15],1.26
same,normalised cell number,[10]; [16],0.94
same,fold change,[14]; [17],0.969 (inactive)
same,fold change,[14]; [18],0.479
same,cell count,[14]; [19],9810
same,cell count,[14]; [20],10100
same,remaining NAD,[12],10 nM (inactive)
OCCc1ccccc1,parasite load remaining,[1],52.9% (inactive)
same,viability,[1],121%
same,nuclear beta-catenin stimulation,[2]; at 10 µM,4.3% (inactive)
same,nuclear beta-catenin stimulation,"[2]; stimulation, at 2 µM",-0.1%
same,insulin secretion stimulation,[3],-0.8% (inactive)
same,viability decrease,[4],-30.2% (inactive)
same,tube area decrease,[5],-4.7% (inactive)
same,GLP1 secretion stimulation,[6],-0.7% (inactive)
same,inhibition of viability,[7],-7.95% (inactive)
same,viability decrease (inhibition),[8],11.9% (inactive)
same,viability decrease (inhibition),[9],-12.4% (inactive)
same,red/green cell ratio (normalised),[10],0.97 (inactive)
same,normalised cell number,[10]; [15],1.02
same,normalised cell number,[10]; [16],1
same,fold change,[14]; [17],0.881 (inactive)
same,fold change,[14]; [18],7.55
same,cell count,[14]; [19],11500
same,cell count,[14]; [20],13000
same,remaining NAD,[12],10 nM (inactive)
NS(=O)(=O)c1ccc(C(=O)O)cc1,nuclear beta-catenin stimulation,[2]; at 10 µM,1.5% (inactive)
same,nuclear beta-catenin stimulation,"[2]; stimulation, at 2 µM",1.6%
same,insulin secretion stimulation,[3],-0.4% (inactive)
same,viability decrease,[4],15.4% (inactive)
same,tube area decrease,[5],-32.8% (inactive)
same,GLP1 secretion stimulation,[6],2.9% (inactive)
same,inhibition of viability,[7],-10.4% (inactive)
same,viability decrease (inhibition),[8],21.5% (inactive)
same,viability decrease (inhibition),[9],3.9% (inactive)
same,red/green cell ratio (normalised),[10],0.82 (inactive)
same,normalised cell number,[10]; [15],1.25
same,normalised cell number,[10]; [16],1.03
same,fold change,[14]; [17],0.907 (inactive)
same,fold change,[14]; [18],1.07
same,cell count,[14]; [19],8630
same,cell count,[14]; [20],9520
same,remaining NAD,[12],10 nM (inactive)
CCN(CC)CCOc1ccc2c(c1)C(=O)c1cc(OCCN(CC)CC)ccc1-2,parasite load remaining,[1],151% (inactive) and 24.6% (inactive)
same,viability,[1],84.5% and 89%
same,nuclear beta-catenin stimulation,[2]; at 10 µM,8.6% (inactive)
same,nuclear beta-catenin stimulation,"[2]; stimulation, at 2 µM",0.3%
same,insulin secretion stimulation,[3],3.7% (inactive)
same,viability decrease,[4],-16.4% (inactive)
same,tube area decrease,[5],13% (inactive)
same,GLP1 secretion stimulation,[6],3.6% (inactive)
same,inhibition of viability,[7],52.8% (active)
same,viability decrease (inhibition),[8],95.3% (active)
same,viability decrease (inhibition),[9],38.8% (inactive)
same,red/green cell ratio (normalised),[10],1.18 (inactive)
same,normalised cell number,[10]; [15],0.79
same,normalised cell number,[10]; [16],0.93
same,fold change,[14]; [17],0.841 (inactive)
same,fold change,[14]; [18],3.57
same,cell count,[14]; [19],9990
same,cell count,[14]; [20],11900
same,remaining NAD,[12],10 nM (inactive)
O=C1OC2(c3ccc(O)cc3Oc3cc(O)ccc32)c2ccccc21,parasite load remaining,[1],58.1% (inactive)
same,viability,[1],92.3%
same,nuclear beta-catenin stimulation,[2]; at 10 µM,-0.4% (inactive)
same,nuclear beta-catenin stimulation,"[2]; stimulation, at 2 µM",3.4%
same,insulin secretion stimulation,[3],3.7% (inactive)
same,viability decrease,[4],6.1% (inactive)
same,tube area decrease,[5],15.8% (inactive)
same,GLP1 secretion stimulation,[6],-2.3% (inactive)
same,inhibition of viability,[7],9.8% (inactive)
same,viability decrease (inhibition),[8],16% (inactive)
same,viability decrease (inhibition),[9],-11.6% (inactive)
same,red/green cell ratio (normalised),[10],1.43 (inactive)
same,normalised cell number,[10]; [15],1.11
same,normalised cell number,[10]; [16],1.6
same,fold change,[14]; [17],0.894 (inactive)
same,fold change,[14]; [18],5.09
same,cell count,[14]; [19],11200
same,cell count,[14]; [20],12500
same,remaining NAD,[12],10 nM (inactive)
CCOC(=O)c1ccc(O)cc1,parasite load remaining,[1],75.1% (inactive)
same,viability,[1],94.6%
same,nuclear beta-catenin stimulation,[2]; at 10 µM,-0.6% (inactive)
same,nuclear beta-catenin stimulation,"[2]; stimulation, at 2 µM",0.9%
same,insulin secretion stimulation,[3],5.1% (inactive)
same,viability decrease,[4],1.8% (inactive)
same,tube area decrease,[5],-5% (inactive)
same,GLP1 secretion stimulation,[6],2.1% (inactive)
same,inhibition of viability,[7],4.1% (inactive)
same,viability decrease (inhibition),[8],29.4% (inactive)
same,viability decrease (inhibition),[9],11.2% (inactive)
same,red/green cell ratio (normalised),[10],0.82 (inactive)
same,normalised cell number,[10]; [15],1.05
same,normalised cell number,[10]; [16],0.86
same,fold change,[14]; [17],0.873 (inactive)
same,fold change,[14]; [18],1.39
same,cell count,[14]; [19],10900
same,cell count,[14]; [20],12500
same,remaining NAD,[12],10 nM (inactive)
